# According to PMC8384837, “Expanding the binding specificity for RNA recognition by a PUF domain”:
# Positions count from the first letter of the chain named.
# What was measured:
# Test in all cases: yeast three-hybrid, YBZ-1, SC-Leu-His + 0.5 mM 3-AT, 4 days
# Conditions in all cases: tags: N-Gal4 AD-HA kept; label: inside an RPR1-promoter hybrid RNA with tandem MS2 sites; ssRNA
# PUM1 PUF domain R6-GFR = molecular target: T1, PUM1 PUF domain R6-GFR (Homo sapiens, UniProt Q14671 828-1176, N1043G;Y1044F;Q1047R)
# T1 sequence: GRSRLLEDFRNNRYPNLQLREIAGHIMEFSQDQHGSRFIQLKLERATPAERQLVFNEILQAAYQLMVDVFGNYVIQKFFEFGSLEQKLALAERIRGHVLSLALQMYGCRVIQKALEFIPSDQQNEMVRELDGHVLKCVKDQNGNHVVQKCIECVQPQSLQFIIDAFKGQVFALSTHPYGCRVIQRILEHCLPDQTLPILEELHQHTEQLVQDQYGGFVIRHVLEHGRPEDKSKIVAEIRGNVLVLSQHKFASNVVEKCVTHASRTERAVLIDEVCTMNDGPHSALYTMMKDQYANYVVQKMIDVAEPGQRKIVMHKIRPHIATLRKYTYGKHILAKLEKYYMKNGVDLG
# Method in brief: (§1)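 Repeat regions from input (SC-Leu) and selection (SC-Leu-His + 0.5 mM 3-AT) plates were PCR-amplified and Illumina-sequenced after four days of growth. The cells were strain YBZ-1 with a LexA–MS2 coat fusion and a HIS3 reporter, co-expressing Pumilio-1 PUF domain libraries and matching RNA elements from a centromeric plasmid. The interaction score is the log change in variant frequency from input to selection, taken in log2 with a pseudocount of 1 for absent variants.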
# PUM1 PUF domain R3-GWM = PUM1 PUF domain R3-GWM (Homo sapiens, UniProt Q14671 828-1176, C935G;R936W;Q939M)
# Method in brief: as §1
# PUM1 PUF domain R3-RVM = PUM1 PUF domain R3-RVM (Homo sapiens, UniProt Q14671 828-1176, C935R;R936V;Q939M)
# Method in brief: as §1
# PUM1 PUF domain R4-SFP = PUM1 PUF domain R4-SFP (Homo sapiens, UniProt Q14671 828-1176, N971S;H972F;Q975P)
# Method in brief: as §1
# PUM1 PUF domain R4-CRR = PUM1 PUF domain R4-CRR (Homo sapiens, UniProt Q14671 828-1176, N971C;H972R;Q975R)
# Method in brief: as §1
# PUM1 PUF domain R4-CNG = PUM1 PUF domain R4-CNG (Homo sapiens, UniProt Q14671 828-1176, N971C;H972N;Q975G)
# Method in brief: as §1
# PUM1 PUF domain R1-QLR = PUM1 PUF domain R1-QLR (Homo sapiens, UniProt Q14671 828-1176, S863Q;R864L;Q867R)
# Method in brief: as §1
# PUM1 PUF domain R8-RFD = PUM1 PUF domain R8-RFD (Homo sapiens, UniProt Q14671 828-1176, N1122R;Y1123F;Q1126D)
# Method in brief: as §1
# PUM1 PUF domain R8-KHR = PUM1 PUF domain R8-KHR (Homo sapiens, UniProt Q14671 828-1176, N1122K;Y1123H;Q1126R)
# Method in brief: as §1
# PUM1 PUF domain R8-SWF = PUM1 PUF domain R8-SWF (Homo sapiens, UniProt Q14671 828-1176, N1122S;Y1123W;Q1126F)
# Method in brief: as §1
# PUM1 PUF domain R5-LNS = PUM1 PUF domain R5-LNS (Homo sapiens, UniProt Q14671 828-1176, C1007L;R1008N;Q1011S)
# Method in brief: as §1
# PUM1 PUF domain R5-NSR = PUM1 PUF domain R5-NSR (Homo sapiens, UniProt Q14671 828-1176, C1007N;R1008S;Q1011R)
# Method in brief: as §1
# PUM1 PUF domain R7-TRR = PUM1 PUF domain R7-TRR (Homo sapiens, UniProt Q14671 828-1176, S1079T;N1080R;E1083R)
# Method in brief: as §1
# PUM1 PUF domain R6-LFA = molecular target: T2, PUM1 PUF domain R6-LFA (Homo sapiens, UniProt Q14671 828-1176, N1043L;Y1044F;Q1047A)
# T2 sequence: T1 sequence with G216L, R220A
# Method in brief: as §1
# PUM1 PUF domain R6-TFM = molecular target: T3, PUM1 PUF domain R6-TFM (Homo sapiens, UniProt Q14671 828-1176, N1043T;Y1044F;Q1047M)
# T3 sequence: T1 sequence with G216T, R220M
# Method in brief: as §1
# PUM1 PUF domain R6-VWG = molecular target: T4, PUM1 PUF domain R6-VWG (Homo sapiens, UniProt Q14671 828-1176, N1043V;Y1044W;Q1047G)
# T4 sequence: T1 sequence with G216V, F217W, R220G
# Method in brief: as §1
# PUM1 PUF domain R3-SNF = PUM1 PUF domain R3-SNF (Homo sapiens, UniProt Q14671 828-1176, C935S;R936N;Q939F)
# Method in brief: as §1
# PUM1 PUF domain R6-VWC = molecular target: T5, PUM1 PUF domain R6-VWC (Homo sapiens, UniProt Q14671 828-1176, N1043V;Y1044W;Q1047C)
# T5 sequence: T1 sequence with G216V, F217W, R220C
# Method in brief: as §1
# PUM1 PUF domain R5-LHC = PUM1 PUF domain R5-LHC (Homo sapiens, UniProt Q14671 828-1176, C1007L;R1008H;Q1011C)
# Method in brief: as §1
# PUM1 PUF domain R5-SIC = PUM1 PUF domain R5-SIC (Homo sapiens, UniProt Q14671 828-1176, C1007S;R1008I;Q1011C)
# Method in brief: as §1
sequence,measurement,setting,value
GGCUAGAACUAGUGGAUCCCCCGGCGCCCGGCGGCUCGAGCCCGGGUAAGUGCAAAUAGUCUGCAUGCCGCCGGGCGCCAUGCCUGCAGGUCGACUCUAGAAAACAUG,binding signal,PUM1 PUF domain R6-GFR,6.98 log2 enrichment (interaction score)
GGCUAGAACUAGUGGAUCCCCCGGCGCCCGGCGGCUCGAGCCCGGGUAAGUGUAAGUAGUCUGCAUGCCGCCGGGCGCCAUGCCUGCAGGUCGACUCUAGAAAACAUG,binding signal,PUM1 PUF domain R3-GWM,1.14 log2 enrichment (interaction score)
GGCUAGAACUAGUGGAUCCCCCGGCGCCCGGCGGCUCGAGCCCGGGUAAGUGUAAUUAGUCUGCAUGCCGCCGGGCGCCAUGCCUGCAGGUCGACUCUAGAAAACAUG,binding signal,PUM1 PUF domain R3-RVM,2.43 log2 enrichment (interaction score)
GGCUAGAACUAGUGGAUCCCCCGGCGCCCGGCGGCUCGAGCCCGGGUAAGUGUACAUAGUCUGCAUGCCGCCGGGCGCCAUGCCUGCAGGUCGACUCUAGAAAACAUG,binding signal,PUM1 PUF domain R4-SFP,6.2 log2 enrichment (interaction score)
same,binding signal,PUM1 PUF domain R4-CRR,3.13 log2 enrichment (interaction score)
same,binding signal,PUM1 PUF domain R4-CNG,2.39 log2 enrichment (interaction score)
GGCUAGAACUAGUGGAUCCCCCGGCGCCCGGCGGCUCGAGCCCGGGUAAGUGUAAAUCGUCUGCAUGCCGCCGGGCGCCAUGCCUGCAGGUCGACUCUAGAAAACAUG,binding signal,PUM1 PUF domain R1-QLR,4.6 log2 enrichment (interaction score)
GGCUAGAACUAGUGGAUCCCCCGGCGCCCGGCGGCUCGAGCCCGGGUAAGCGUAAAUAGUCUGCAUGCCGCCGGGCGCCAUGCCUGCAGGUCGACUCUAGAAAACAUG,binding signal,PUM1 PUF domain R8-RFD,4.38 log2 enrichment (interaction score)
same,binding signal,PUM1 PUF domain R8-KHR,6.43 log2 enrichment (interaction score)
same,binding signal,PUM1 PUF domain R8-SWF,1.73 log2 enrichment (interaction score)
GGCUAGAACUAGUGGAUCCCCCGGCGCCCGGCGGCUCGAGCCCGGGUAAGUGUUAAUAGUCUGCAUGCCGCCGGGCGCCAUGCCUGCAGGUCGACUCUAGAAAACAUG,binding signal,PUM1 PUF domain R5-LNS,4.81 log2 enrichment (interaction score)
same,binding signal,PUM1 PUF domain R5-NSR,4.06 log2 enrichment (interaction score)
GGCUAGAACUAGUGGAUCCCCCGGCGCCCGGCGGCUCGAGCCCGGGUAAGUCUAAAUAGUCUGCAUGCCGCCGGGCGCCAUGCCUGCAGGUCGACUCUAGAAAACAUG,binding signal,PUM1 PUF domain R7-TRR,3.35 log2 enrichment (interaction score)
GGCUAGAACUAGUGGAUCCCCCGGCGCCCGGCGGCUCGAGCCCGGGUAAGUGAAAAUAGUCUGCAUGCCGCCGGGCGCCAUGCCUGCAGGUCGACUCUAGAAAACAUG,binding signal,PUM1 PUF domain R6-LFA,6.15 log2 enrichment (interaction score)
same,binding signal,PUM1 PUF domain R6-TFM,2.84 log2 enrichment (interaction score)
same,binding signal,PUM1 PUF domain R6-VWG,6.85 log2 enrichment (interaction score)
GGCUAGAACUAGUGGAUCCCCCGGCGCCCGGCGGCUCGAGCCCGGGUAAGUGUCAAUAGUCUGCAUGCCGCCGGGCGCCAUGCCUGCAGGUCGACUCUAGAAAACAUG,binding signal,PUM1 PUF domain R5-NSR,4.06 log2 enrichment (interaction score)
GGCUAGAACUAGUGGAUCCCCCGGCGCCCGGCGGCUCGAGCCCGGGUAAGUGUAUAUAGUCUGCAUGCCGCCGGGCGCCAUGCCUGCAGGUCGACUCUAGAAAACAUG,binding signal,PUM1 PUF domain R4-SFP,7.15 log2 enrichment (interaction score)
same,binding signal,PUM1 PUF domain R4-CNG,4.94 log2 enrichment (interaction score)
GGCUAGAACUAGUGGAUCCCCCGGCGCCCGGCGGCUCGAGCCCGGGUAAGUGUAAAUAGUCUGCAUGCCGCCGGGCGCCAUGCCUGCAGGUCGACUCUAGAAAACAUG,binding signal,PUM1 PUF domain R3-SNF,2.65 log2 enrichment (interaction score)
same,binding signal,PUM1 PUF domain R6-VWC,3.32 log2 enrichment (interaction score)
same,binding signal,PUM1 PUF domain R5-LHC,2.44 log2 enrichment (interaction score)
same,binding signal,PUM1 PUF domain R6-GFR,4.38 log2 enrichment (interaction score)
same,binding signal,PUM1 PUF domain R8-KHR,2.92 log2 enrichment (interaction score)
same,binding signal,PUM1 PUF domain R3-GWM,2.49 log2 enrichment (interaction score)
same,binding signal,PUM1 PUF domain R8-SWF,2.33 log2 enrichment (interaction score)
same,binding signal,PUM1 PUF domain R5-SIC,3.43 log2 enrichment (interaction score)
same,binding signal,PUM1 PUF domain R6-VWG,2.67 log2 enrichment (interaction score)
same,binding signal,PUM1 PUF domain R4-CNG,2.92 log2 enrichment (interaction score)
